# Assay results: PubChem BioAssay (EPA / NIEHS)
# Activity calls are given as the source filed them. Rule for the calls: active = hit-call score of the fitted dose curve at least 0.9, where 1 is the maximum; inactive = score below 0.9.
# Assay: ATG_E_Box_CIS: Attagene CIS-FACTORIAL HepG2 Assay for human Enhancer Box (E-box) (AID 2282936)
# Conditions: HepG2 E-box cis-reporter transcription, actives raise or lower the signal
# In short: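 E-box-driven reporter transcripts measured in transiently transfected HepG2 after 24 h exposure: RNA reverse-transcribed, PCR-amplified, fluorescently labelled, digested and resolved by capillary electrophoresis. Gain or loss relative to DMSO.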
SMILES,outcome,AC50
C[C@]12CCC(=O)C=C1CC[C@@H]1[C@@H]2CC[C@]2(C)C(=O)CC[C@@H]12,inactive,
CCCN(CCC)N=O,inactive,
CO/C=C(/C(=O)OC)c1ccccc1COc1cccc(C(F)(F)F)n1,inactive,
CC#Cc1cc(C)nc(Nc2ccccc2)n1,,140 µM (active)
COS(=O)(=O)OC,inactive,
Cc1cc2c3c(c1)C(c1ccccc1)=N[C@@H](NC(=O)c1ccncc1)C(=O)N3CC2,inactive,
Cc1ccccc1CO[C@@H]1C[C@@]2(C(C)C)CC[C@]1(C)O2,inactive,
Clc1ccc(C(c2ccccc2Cl)C(Cl)(Cl)Cl)cc1 (centres undefined),inactive,
O=NN(c1ccccc1)c1ccccc1,inactive,
CCSC(=O)N(CC)C1CCCCC1,inactive,
Clc1ccc(Cl)cc1,inactive,
Cc1cccc([N+](=O)[O-])c1,inactive,
Clc1ccc(C(Cl)(Cl)Cl)cc1,inactive,
CCC(C)(CC)c1cc(NC(=O)c2c(OC)cccc2OC)on1,inactive,
Cc1ccccc1[N+](=O)[O-],inactive,
Cc1cccc(C)c1N,inactive,
Cc1ccccc1O,inactive,

SMILES,outcome,AC50
CCC(C)c1cc([N+](=O)[O-])cc([N+](=O)[O-])c1O (centres undefined),inactive,
C=CC(=O)NCNC(=O)C=C,inactive,
CCNc1nc(NC(C)C)nc(SC)n1,inactive,
Cc1cc(O)ccc1Cl,inactive,
COc1ccc(O)c(C(C)(C)C)c1,inactive,
CN(C)c1nc(=O)n(C2CCCCC2)c(=O)n1C,inactive,
ClC1=C(Cl)[C@]2(Cl)[C@@H]3[C@H]4C[C@H]([C@@H]5O[C@H]45)[C@@H]3[C@@]1(Cl)C2(Cl)Cl,inactive,
CCCCCCOC(=O)c1ccccc1C(=O)OCCCCCC,inactive,
Nn1cnnc1,inactive,
C=CC(N)=O,inactive,
CCOC(=O)C(O)(c1ccc(Cl)cc1)c1ccc(Cl)cc1,inactive,
C[C@]12CCC(=O)C=C1CC[C@@H]1[C@@H]2CC[C@@]2(C)[C@H]1CC[C@]2(C)O,inactive,
c1ccc(-c2ccccc2)cc1,inactive,
C1CC2OC2CC1C1CO1 (centres undefined),inactive,
Cc1cc(-c2ccc(N)c(C)c2)ccc1N,inactive,
CCCCCCCCOC(=O)c1ccccc1C(=O)OCCCCCCCC,inactive,

# Assay: ATG_M_61_CIS: Attagene CIS-FACTORIAL HepG2 Assay for M61 Transcription Factor (Internal Marker) (AID 2282937)
# Conditions: HepG2 Attagene CIS-FACTORIAL M61 internal marker reporter; actives raise or lower the signal
# In short: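 Readout: fluorescent reporter mRNA fragments resolved by capillary electrophoresis after RT-PCR. Transiently transfected human HepG2 cells carried MRTU constructs reporting endogenous TF activity; 24 h chemical exposure; gain or loss of signal fitted relative to DMSO.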
row,SMILES,outcome
1,C[C@]12CCC(=O)C=C1CC[C@@H]1[C@@H]2CC[C@]2(C)C(=O)CC[C@@H]12,inactive
2,CCCN(CCC)N=O,inactive
3,CO/C=C(/C(=O)OC)c1ccccc1COc1cccc(C(F)(F)F)n1,inactive
4,CC#Cc1cc(C)nc(Nc2ccccc2)n1,inactive
5,COS(=O)(=O)OC,inactive
6,Cc1cc2c3c(c1)C(c1ccccc1)=N[C@@H](NC(=O)c1ccncc1)C(=O)N3CC2,inactive
7,Cc1ccccc1CO[C@@H]1C[C@@]2(C(C)C)CC[C@]1(C)O2,inactive
8,Clc1ccc(C(c2ccccc2Cl)C(Cl)(Cl)Cl)cc1 (centres undefined),inactive
9,O=NN(c1ccccc1)c1ccccc1,inactive
10,CCSC(=O)N(CC)C1CCCCC1,inactive
11,Clc1ccc(Cl)cc1,inactive
12,Cc1cccc([N+](=O)[O-])c1,inactive
13,Clc1ccc(C(Cl)(Cl)Cl)cc1,inactive
14,CCC(C)(CC)c1cc(NC(=O)c2c(OC)cccc2OC)on1,inactive
15,Cc1ccccc1[N+](=O)[O-],inactive
16,Cc1cccc(C)c1N,inactive
17,Cc1ccccc1O,inactive

row,SMILES,outcome
1,CCC(C)c1cc([N+](=O)[O-])cc([N+](=O)[O-])c1O (centres undefined),inactive
2,C=CC(=O)NCNC(=O)C=C,inactive
3,CCNc1nc(NC(C)C)nc(SC)n1,inactive
4,Cc1cc(O)ccc1Cl,inactive
5,COc1ccc(O)c(C(C)(C)C)c1,inactive
6,CN(C)c1nc(=O)n(C2CCCCC2)c(=O)n1C,inactive
7,ClC1=C(Cl)[C@]2(Cl)[C@@H]3[C@H]4C[C@H]([C@@H]5O[C@H]45)[C@@H]3[C@@]1(Cl)C2(Cl)Cl,inactive
8,CCCCCCOC(=O)c1ccccc1C(=O)OCCCCCC,inactive
9,Nn1cnnc1,inactive
10,C=CC(N)=O,inactive
11,CCOC(=O)C(O)(c1ccc(Cl)cc1)c1ccc(Cl)cc1,inactive
12,C[C@]12CCC(=O)C=C1CC[C@@H]1[C@@H]2CC[C@@]2(C)[C@H]1CC[C@]2(C)O,inactive
13,c1ccc(-c2ccccc2)cc1,inactive
14,C1CC2OC2CC1C1CO1 (centres undefined),inactive
15,Cc1cc(-c2ccc(N)c(C)c2)ccc1N,inactive
16,CCCCCCCCOC(=O)c1ccccc1C(=O)OCCCCCCCC,inactive

# Assay: ATG_EGR_CIS: Attagene CIS-FACTORIAL HepG2 Assay for human Early Growth Response 1 (EGR1) (AID 2282938)
# Conditions: HepG2 Attagene CIS-FACTORIAL EGR reporter mRNA; actives raise or lower the signal
# In short: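 Read-out: fluorescent reporter-mRNA fragments resolved by capillary electrophoresis after RT-PCR, 24 h post-dose in transiently transfected HepG2. Endogenous transcription-factor activity reported via cis-element-regulated reporter units; gain or loss fitted relative to DMSO.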
SMILES,outcome,AC50
C[C@]12CCC(=O)C=C1CC[C@@H]1[C@@H]2CC[C@]2(C)C(=O)CC[C@@H]12,inactive,
CCCN(CCC)N=O,inactive,
CO/C=C(/C(=O)OC)c1ccccc1COc1cccc(C(F)(F)F)n1,,28.8 µM (active)
CC#Cc1cc(C)nc(Nc2ccccc2)n1,,67.5 µM (active)
COS(=O)(=O)OC,inactive,
Cc1cc2c3c(c1)C(c1ccccc1)=N[C@@H](NC(=O)c1ccncc1)C(=O)N3CC2,,42.8 µM (active)
Cc1ccccc1CO[C@@H]1C[C@@]2(C(C)C)CC[C@]1(C)O2,inactive,
Clc1ccc(C(c2ccccc2Cl)C(Cl)(Cl)Cl)cc1 (centres undefined),inactive,
O=NN(c1ccccc1)c1ccccc1,inactive,
CCSC(=O)N(CC)C1CCCCC1,inactive,
Clc1ccc(Cl)cc1,inactive,
Cc1cccc([N+](=O)[O-])c1,inactive,
Clc1ccc(C(Cl)(Cl)Cl)cc1,inactive,
CCC(C)(CC)c1cc(NC(=O)c2c(OC)cccc2OC)on1,inactive,
Cc1ccccc1[N+](=O)[O-],inactive,
Cc1cccc(C)c1N,inactive,
Cc1ccccc1O,inactive,

SMILES,outcome,AC50
CCC(C)c1cc([N+](=O)[O-])cc([N+](=O)[O-])c1O (centres undefined),inactive,
C=CC(=O)NCNC(=O)C=C,inactive,
CCNc1nc(NC(C)C)nc(SC)n1,inactive,
Cc1cc(O)ccc1Cl,inactive,
COc1ccc(O)c(C(C)(C)C)c1,,100 µM (active)
CN(C)c1nc(=O)n(C2CCCCC2)c(=O)n1C,inactive,
ClC1=C(Cl)[C@]2(Cl)[C@@H]3[C@H]4C[C@H]([C@@H]5O[C@H]45)[C@@H]3[C@@]1(Cl)C2(Cl)Cl,inactive,
CCCCCCOC(=O)c1ccccc1C(=O)OCCCCCC,inactive,
Nn1cnnc1,inactive,
C=CC(N)=O,inactive,
CCOC(=O)C(O)(c1ccc(Cl)cc1)c1ccc(Cl)cc1,inactive,
C[C@]12CCC(=O)C=C1CC[C@@H]1[C@@H]2CC[C@@]2(C)[C@H]1CC[C@]2(C)O,inactive,
c1ccc(-c2ccccc2)cc1,inactive,
C1CC2OC2CC1C1CO1 (centres undefined),inactive,
Cc1cc(-c2ccc(N)c(C)c2)ccc1N,inactive,
CCCCCCCCOC(=O)c1ccccc1C(=O)OCCCCCCCC,inactive,
